The structures appear in SMILES notation. Records with an inconclusive call do not appear. Active and inactive are the calls of the source. How the source made its calls, unless noted: active means hit-call score of the fitted dose curve at least 0.9, where 1 is the maximum; inconclusive means response in the unintended direction; inactive means score below 0.9.

Assay [1] can be described thus: ATG_VDRE_CIS: Attagene CIS-FACTORIAL HepG2 Assay for human Vitamin D Receptor Element (VDRE) (AID 2282968; active means hit-call score of the fitted dose curve at least 0.9, where 1 is the maximum; inactive means score below 0.9). The conditions noted are these: HepG2 VDRE cis-reporter transcription, actives raise or lower the signal. In outline:
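Steps: transfect HepG2 with multiple reporter transcription units; dose chemicals 24 h; isolate RNA; RT-PCR; label with 6-FAM primer extension; HpaI digest; capillary electrophoresis. Curves fitted both directions against DMSO.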

Assay [2] in a line: ATG_M_19_TRANS: Attagene TRANS-FACTORIAL HepG2 Assay for M19 Transcription Factor (Internal Marker) (AID 2282974). The conditions noted are these: HepG2 Attagene TRANS-FACTORIAL M19 internal marker reporter. Put shortly:
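Background-control readout: after 24 h chemical exposure of transfected HepG2 carrying GAL4-driven reporter units, RNA was reverse-transcribed, amplified, fluorescently labeled and sized by capillary electrophoresis; gain-of-signal fit against DMSO.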

The nature of assay [3]: ATG_GAL4_TRANS: Attagene TRANS-FACTORIAL HepG2 Assay for GAL4 (Internal Marker) (AID 2282976). The conditions noted are these: HepG2 Attagene TRANS GAL4 internal marker reporter. Put shortly:
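First, HepG2 cells were transfected with reporter units under GAL4-UAS control. Next, they were treated with chemical for 24 h. Finally, RNA was reverse-transcribed, PCR-amplified, FAM-labelled and resolved by capillary electrophoresis, with induction scored against DMSO.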

The target of assay [4] is Bile acid receptor (Homo sapiens) (UniProt Q96RI1). Put plainly: ATG_FXR_TRANS: Attagene TRANS-FACTORIAL HepG2 Assay for Farnesoid X Receptor (FXR) (AID 2282979).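 Further: hits raise reporter mRNA above DMSO so AC50 marks FXR activation.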 The conditions noted are these: HepG2 Attagene TRANS FXR-GAL4 reporter transcription. In outline:
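Transient transfection of HepG2 with multiplexed GAL4-UAS reporter units; exogenous FXR-GAL4 chimera. Dose 24 h → TriZol RNA → oligo(dT) RT → PCR, 6-FAM primer extension, HpaI cut → CE. Gain vs DMSO.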

Assay [5] has as its target human Thyroid Receptor alpha (THRa1), THRA (gene 7067) (UniProt P10827). In words: ATG_THRa1_TRANS: Attagene TRANS-FACTORIAL HepG2 Assay for human Thyroid Receptor alpha (THRa1) (AID 2283014). Put shortly: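 Reporter transcript induction, read by capillary electrophoresis of 6-FAM-labelled RT-PCR products, reflects activity of a transfected THRa1-Gal4 fusion in HepG2 liver cells. Cells were dosed for 24 h; activity was fitted in the positive direction against DMSO.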

A short description of assay [6]: ACEA_ER_AUC_viability: ACEA Biosciences xCELLigence Real-Time Cell Analysis on Estrogen Receptor Agonism for Viability (AID 2283782).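 Further: hit means loss of impedance signal meaning reduced cell growth or viability.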 In outline:
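Continuous-exposure impedance cell analysis uses T-47D cells in charcoal-stripped serum, eight 1:4 dilutions topping at 100 uM final, biological duplicate. Area under the growth curve at 80 h is fitted against DMSO baseline.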

The nature of assay [7]: CCTE_Harrill_HTTr_Viability_MCF7: CCTE's 6-hour Cell Viability Assessment for the High-Throughput Transcriptomics (HTTr) Platform, in MCF-7 cells cultured in DMEM + 10% fetal bovine serum, Harrill Lab (AID 2284010; active means hit-call score of the fitted dose curve at least 0.9, where 1 is the maximum; inactive means score below 0.9). In outline:
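Read-out is propidium iodide gain of signal by high-content imaging, reflecting membrane integrity loss. Measurements are taken 6 h after dosing, eight concentrations per chemical, with DMSO serving as baseline for bidirectional curve fitting.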

Assay [8] is described as follows: CCTE_Harrill_HTTr_Apoptosis_MCF7: CCTE's 6-hour Apoptosis Assessment for the High-Throughput Transcriptomics (HTTr) Platform, in MCF-7 cells cultured in DMEM + 10% fetal bovine serum, Harrill Lab (AID 2284011; active means hit-call score of the fitted dose curve at least 0.9, where 1 is the maximum; inactive means score below 0.9). In outline: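 MCF-7 (DMEM + 10% FBS), 384-well; 8-pt dilution series, 6 h chemical exposure; caspase-3/7 activation via CellEvent Caspase 3/7 Green, HCI; bidirectional fit vs DMSO.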

A short description of assay [9]: ATG_PPRE_CIS: Attagene CIS-FACTORIAL HepG2 Assay for human Peroxisome Proliferator-activated Response Element (PPRE) (AID 2282958; active means hit-call score of the fitted dose curve at least 0.9, where 1 is the maximum; inactive means score below 0.9). The conditions noted are these: HepG2 PPRE cis-element reporter, Attagene transcription factor profiling; actives raise or lower the signal. In outline: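 Endogenous PPRE-driven transcription is measured in HepG2 cells carrying transfected multi-reporter constructs. Reporter transcripts are quantified by RT-PCR, HpaI digestion and capillary electrophoresis 24 h after dosing. DMSO baseline, bidirectional fit.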

In assay [10] the target is Nuclear receptor subfamily 1 group I member 3 (Homo sapiens) (UniProt Q14994). In words: ATG_CAR_TRANS: Attagene TRANS-FACTORIAL HepG2 Assay for human Constitutive Androstane Receptor (CAR) (AID 2282969).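 Further: activators raise reporter mRNA above DMSO so AC50 marks induction.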 To be noted: HepG2 Attagene TRANS-FACTORIAL CAR reporter. In outline: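 Steps: transient transfection of HepG2 with multiple GAL4-UAS reporter units; 24 h compound incubation; RNA isolation, RT-PCR, 6-FAM primer extension, HpaI digest; capillary electrophoresis. Gain-of-signal relative to DMSO negative control.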
Nuclear receptor subfamily 1 group I member 3 (Homo sapiens), sequence (Q14994 whole entry, looked up, the tested form may be a part): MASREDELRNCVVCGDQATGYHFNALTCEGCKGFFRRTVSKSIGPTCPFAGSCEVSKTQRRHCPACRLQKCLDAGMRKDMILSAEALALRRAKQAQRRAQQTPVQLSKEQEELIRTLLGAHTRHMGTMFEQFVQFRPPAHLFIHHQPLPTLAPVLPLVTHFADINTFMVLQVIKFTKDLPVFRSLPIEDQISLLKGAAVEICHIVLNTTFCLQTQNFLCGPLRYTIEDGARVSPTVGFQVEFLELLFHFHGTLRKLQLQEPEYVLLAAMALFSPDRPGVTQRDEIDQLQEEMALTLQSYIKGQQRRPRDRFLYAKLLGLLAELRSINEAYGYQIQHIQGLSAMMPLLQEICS

Assay [11] concerns the target Glucocorticoid receptor (Homo sapiens) (UniProt P04150). Put plainly: ATG_GR_TRANS: Attagene TRANS-FACTORIAL HepG2 Assay for human Glucocorticoid Receptor (GR) (AID 2282978).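 Further: activators score as hits since higher reporter transcript over DMSO is fitted.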 To be noted: HepG2 Attagene TRANS GR reporter, mRNA transcription. Put shortly: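 Readout is reporter transcript from a chimeric GR-Gal4 acting on GAL4-UAS in transfected human HepG2 liver cells after 24 h exposure, quantified by RT-PCR and capillary electrophoresis. Activation fitted upward against DMSO.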

Assay [12] deals with Oxysterols receptor LXR-alpha (Homo sapiens) (UniProt Q13133). Put plainly: ATG_LXRa_TRANS: Attagene TRANS-FACTORIAL HepG2 Assay for human Liver X Receptor alpha (LXRa) (AID 2282980). The conditions noted are these: HepG2 Attagene TRANS reporter, LXRa transactivation. Put shortly:
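Transfect HepG2 with GAL4-UAS multiplex reporter constructs (TRANS format, chimeric receptor-GAL4); treat 24 h; extract RNA, reverse-transcribe, PCR-amplify, FAM-label, HpaI-digest; resolve fragments by capillary electrophoresis. Upward response vs DMSO.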

Assay [13] addresses human Peroxisome Proliferator-activated Receptor delta (PPARd), PPARD (gene 5467) (UniProt Q03181). In words: ATG_PPARd_TRANS: Attagene TRANS-FACTORIAL HepG2 Assay for human Peroxisome Proliferator-activated Receptor delta (PPARd) (AID 2283002). Put shortly:
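HepG2 cells transiently transfected with multiplexed GAL4-UAS reporter units and exogenous chimeric NR-Gal4 proteins; 24 h compound exposure. Reporter mRNA measured by RT-PCR, 6-FAM labelling, HpaI digestion and capillary electrophoresis; gain of signal versus DMSO.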

Assay [14] has as its target Peroxisome proliferator-activated receptor gamma (Homo sapiens) (UniProt P37231). Put plainly: ATG_PPARg_TRANS: Attagene TRANS-FACTORIAL HepG2 Assay for human Peroxisome Proliferator-activated Receptor-gamma (PPARg) (AID 2283007). Put shortly: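 After 24 h of chemical exposure, transfected HepG2 cells carrying PPARγ-Gal4 chimera reporter constructs are lysed for RNA. Reporter transcripts are measured by RT-PCR and capillary electrophoresis with fluorescent labelling, and gain of signal is fitted versus DMSO.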

Assay [15] addresses Retinoic acid receptor RXR-alpha (Homo sapiens) (UniProt P19793). In words: ATG_RXRa_TRANS: Attagene TRANS-FACTORIAL HepG2 Assay for human Retinoid X Receptor alpha (RXRa) (AID 2283012). In outline: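 Measures exogenous chimeric NR-GAL4 activity in transfected HepG2 liver cells after 24 h of dosing. Induced reporter mRNA was detected by RT-PCR with capillary electrophoresis, and gain of signal was analysed against DMSO.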

Assay [16] addresses human Vitamin D Receptor (VDR), VDR (gene 7421) (UniProt P11473). In words: ATG_VDR_TRANS: Attagene TRANS-FACTORIAL HepG2 Assay for human Vitamin D Receptor (VDR) (AID 2283022). In outline:
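Steps: transfect HepG2 with GAL4-UAS-driven reporter constructs; dose compounds 24 h; isolate RNA, reverse-transcribe, PCR-amplify with 6-FAM-labelled primer extension and HpaI digestion; quantify fragments by capillary electrophoresis relative to DMSO.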

The nature of assay [17]: TOX21_p53_BLA_p4_viability: Viability Assessment in the Tox21 HCT-116 p53 Agonism Beta-lactamase Assay, Phase 4 (AID 2283597).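 Further: hits lower the luminescence signal meaning cytotoxicity.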 In outline: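 Readout: ATP luminescence (CellTiter-Glo), measured 30 min after reagent addition at RT. The reagent followed a 2 h CCF4-AM incubation, and the cells had been exposed to compound for 16 h at 37C.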
The target of assay [18] is human RAR-related Orphan Receptor beta (RORb), RORB (gene 6096) (UniProt Q92753). Put plainly: ATG_RORb_TRANS: Attagene TRANS-FACTORIAL HepG2 Assay for human RAR-related Orphan Receptor beta (RORb) (AID 2283010). In outline:
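Transfect HepG2 with multiple GAL4-UAS reporter transcription units; dose chemicals for 24 h; isolate RNA, reverse-transcribe and PCR-amplify reporter sequences; label, digest and resolve fragments by capillary electrophoresis; fit increases relative to DMSO.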

For assay [19], the target named is Oxysterols receptor LXR-beta (Homo sapiens) (UniProt P55055). In words: ATG_LXRb_TRANS: Attagene TRANS-FACTORIAL HepG2 Assay for human Liver X Receptor beta (LXRb) (AID 2282981). To be noted: HepG2 Attagene TRANS GAL4-LXRb reporter, mRNA. In outline: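 Measures induction of a Gal4-driven reporter transcript in HepG2 cells expressing an exogenous LXRb-Gal4 fusion. Cells are exposed to compound for 24 h before RNA isolation and RT-PCR with capillary electrophoresis detection.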
Oxysterols receptor LXR-beta (Homo sapiens), sequence (P55055 whole entry, looked up, the tested form may be a part): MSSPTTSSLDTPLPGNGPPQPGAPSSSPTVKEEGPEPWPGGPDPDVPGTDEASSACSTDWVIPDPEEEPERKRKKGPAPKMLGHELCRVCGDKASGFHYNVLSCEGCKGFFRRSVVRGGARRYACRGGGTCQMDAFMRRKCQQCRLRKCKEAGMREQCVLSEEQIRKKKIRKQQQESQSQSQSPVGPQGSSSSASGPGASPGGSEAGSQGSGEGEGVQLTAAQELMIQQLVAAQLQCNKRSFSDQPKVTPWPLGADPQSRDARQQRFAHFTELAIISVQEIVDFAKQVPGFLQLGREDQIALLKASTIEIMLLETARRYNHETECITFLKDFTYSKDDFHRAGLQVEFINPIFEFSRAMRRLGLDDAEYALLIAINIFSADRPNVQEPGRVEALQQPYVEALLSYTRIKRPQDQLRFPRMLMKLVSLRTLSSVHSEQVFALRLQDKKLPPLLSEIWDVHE

A short description of assay [20]: ATG_M_06_TRANS: Attagene TRANS-FACTORIAL HepG2 Assay for M06 Transcription Factor (Internal Marker) (AID 2282983).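 Further: reporter transcript level by RT-PCR then capillary electrophoresis fluorescence.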 The conditions noted are these: HepG2 Attagene TRANS M06 internal marker reporter. In outline: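 Background control endpoint: reporter mRNA from transiently transfected HepG2 after 24 h dosing, detected by RT-PCR with capillary electrophoresis fluorescence. Analysed for gain versus DMSO.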

Retinoic acid receptor RXR-alpha (Homo sapiens), sequence (P19793 whole entry, looked up, the tested form may be a part): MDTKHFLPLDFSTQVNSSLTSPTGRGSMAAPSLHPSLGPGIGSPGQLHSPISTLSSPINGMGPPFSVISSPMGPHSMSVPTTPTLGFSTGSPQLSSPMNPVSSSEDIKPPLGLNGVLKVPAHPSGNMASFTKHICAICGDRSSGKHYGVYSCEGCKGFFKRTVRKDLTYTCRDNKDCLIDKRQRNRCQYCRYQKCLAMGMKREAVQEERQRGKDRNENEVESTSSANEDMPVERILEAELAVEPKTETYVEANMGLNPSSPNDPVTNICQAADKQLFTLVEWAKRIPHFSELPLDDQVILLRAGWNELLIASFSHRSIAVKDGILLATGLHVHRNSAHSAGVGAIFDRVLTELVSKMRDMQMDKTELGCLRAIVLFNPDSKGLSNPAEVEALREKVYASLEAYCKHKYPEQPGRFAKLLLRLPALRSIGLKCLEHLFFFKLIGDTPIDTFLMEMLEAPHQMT
human Peroxisome Proliferator-activated Receptor delta (PPARd), PPARD (gene 5467), sequence (Q03181 whole entry, looked up, the tested form may be a part): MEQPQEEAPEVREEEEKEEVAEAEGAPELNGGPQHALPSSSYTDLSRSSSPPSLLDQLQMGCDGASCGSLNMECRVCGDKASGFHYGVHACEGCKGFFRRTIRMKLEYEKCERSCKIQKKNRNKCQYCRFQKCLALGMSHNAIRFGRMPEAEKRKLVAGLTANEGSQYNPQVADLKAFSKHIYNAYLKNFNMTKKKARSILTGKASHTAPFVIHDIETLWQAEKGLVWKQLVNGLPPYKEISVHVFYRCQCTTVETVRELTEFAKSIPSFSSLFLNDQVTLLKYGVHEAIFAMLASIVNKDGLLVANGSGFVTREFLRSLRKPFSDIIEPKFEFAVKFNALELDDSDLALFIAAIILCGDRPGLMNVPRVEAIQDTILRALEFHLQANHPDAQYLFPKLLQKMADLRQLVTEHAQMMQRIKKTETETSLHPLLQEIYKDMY
human RAR-related Orphan Receptor beta (RORb), RORB (gene 6096), sequence (Q92753 whole entry, looked up, the tested form may be a part): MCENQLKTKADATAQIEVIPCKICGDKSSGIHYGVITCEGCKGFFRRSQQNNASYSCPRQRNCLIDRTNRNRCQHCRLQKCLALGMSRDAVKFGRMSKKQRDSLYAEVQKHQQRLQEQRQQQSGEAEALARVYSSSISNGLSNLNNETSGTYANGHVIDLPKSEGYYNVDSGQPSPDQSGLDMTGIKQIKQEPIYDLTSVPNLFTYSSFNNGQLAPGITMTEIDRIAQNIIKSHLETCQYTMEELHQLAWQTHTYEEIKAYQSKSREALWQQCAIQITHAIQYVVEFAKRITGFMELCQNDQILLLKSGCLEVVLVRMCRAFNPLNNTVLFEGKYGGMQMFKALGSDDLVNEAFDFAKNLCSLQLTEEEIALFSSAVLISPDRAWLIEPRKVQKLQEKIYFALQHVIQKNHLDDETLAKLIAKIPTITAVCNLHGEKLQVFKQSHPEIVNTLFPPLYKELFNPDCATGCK
Oxysterols receptor LXR-alpha (Homo sapiens), sequence (Q13133 whole entry, looked up, the tested form may be a part): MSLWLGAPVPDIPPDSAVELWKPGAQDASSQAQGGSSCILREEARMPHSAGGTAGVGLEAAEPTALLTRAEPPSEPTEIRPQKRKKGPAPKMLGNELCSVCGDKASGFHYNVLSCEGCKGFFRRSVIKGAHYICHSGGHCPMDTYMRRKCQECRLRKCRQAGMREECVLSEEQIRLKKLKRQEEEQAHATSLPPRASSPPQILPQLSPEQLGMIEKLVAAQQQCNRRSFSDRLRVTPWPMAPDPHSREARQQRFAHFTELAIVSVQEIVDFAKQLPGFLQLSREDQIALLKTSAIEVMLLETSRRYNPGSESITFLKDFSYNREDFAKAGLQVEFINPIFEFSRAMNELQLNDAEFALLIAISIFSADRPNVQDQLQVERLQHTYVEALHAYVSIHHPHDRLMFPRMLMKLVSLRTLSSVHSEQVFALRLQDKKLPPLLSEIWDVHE
Bile acid receptor (Homo sapiens), sequence (Q96RI1 whole entry, looked up, the tested form may be a part): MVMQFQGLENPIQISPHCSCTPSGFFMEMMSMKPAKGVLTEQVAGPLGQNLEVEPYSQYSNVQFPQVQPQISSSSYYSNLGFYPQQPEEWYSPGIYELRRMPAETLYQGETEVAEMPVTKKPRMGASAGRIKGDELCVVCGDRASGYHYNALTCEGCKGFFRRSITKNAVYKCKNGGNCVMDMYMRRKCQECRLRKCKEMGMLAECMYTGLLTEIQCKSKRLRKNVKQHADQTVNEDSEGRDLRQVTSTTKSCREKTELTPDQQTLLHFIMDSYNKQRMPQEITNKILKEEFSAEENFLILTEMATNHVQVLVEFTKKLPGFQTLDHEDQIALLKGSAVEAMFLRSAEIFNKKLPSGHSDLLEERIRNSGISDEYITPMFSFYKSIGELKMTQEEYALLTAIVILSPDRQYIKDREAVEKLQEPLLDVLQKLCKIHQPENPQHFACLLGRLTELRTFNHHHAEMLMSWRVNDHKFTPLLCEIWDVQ
Glucocorticoid receptor (Homo sapiens), sequence (P04150 whole entry, looked up, the tested form may be a part): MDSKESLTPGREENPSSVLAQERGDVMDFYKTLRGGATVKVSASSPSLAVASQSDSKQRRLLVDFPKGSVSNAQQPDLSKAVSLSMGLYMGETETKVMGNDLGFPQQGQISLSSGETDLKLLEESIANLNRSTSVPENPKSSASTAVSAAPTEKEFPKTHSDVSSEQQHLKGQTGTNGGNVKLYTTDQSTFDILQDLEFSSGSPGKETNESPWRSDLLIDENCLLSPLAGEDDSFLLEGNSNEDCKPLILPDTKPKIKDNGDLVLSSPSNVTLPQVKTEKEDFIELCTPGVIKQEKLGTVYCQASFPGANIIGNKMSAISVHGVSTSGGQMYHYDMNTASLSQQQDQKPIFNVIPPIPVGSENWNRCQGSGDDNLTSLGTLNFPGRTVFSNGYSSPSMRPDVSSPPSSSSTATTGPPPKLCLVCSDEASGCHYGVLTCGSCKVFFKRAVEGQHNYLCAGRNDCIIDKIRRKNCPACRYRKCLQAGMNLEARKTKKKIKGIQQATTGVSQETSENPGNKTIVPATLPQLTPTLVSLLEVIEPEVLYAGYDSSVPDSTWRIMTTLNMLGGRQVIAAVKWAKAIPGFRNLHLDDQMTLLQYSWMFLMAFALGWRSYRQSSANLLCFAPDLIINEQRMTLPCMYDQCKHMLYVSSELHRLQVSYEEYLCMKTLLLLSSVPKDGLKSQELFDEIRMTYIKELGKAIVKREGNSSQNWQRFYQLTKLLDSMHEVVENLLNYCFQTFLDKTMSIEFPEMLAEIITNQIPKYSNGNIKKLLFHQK
human Thyroid Receptor alpha (THRa1), THRA (gene 7067), sequence (P10827 whole entry, looked up, the tested form may be a part): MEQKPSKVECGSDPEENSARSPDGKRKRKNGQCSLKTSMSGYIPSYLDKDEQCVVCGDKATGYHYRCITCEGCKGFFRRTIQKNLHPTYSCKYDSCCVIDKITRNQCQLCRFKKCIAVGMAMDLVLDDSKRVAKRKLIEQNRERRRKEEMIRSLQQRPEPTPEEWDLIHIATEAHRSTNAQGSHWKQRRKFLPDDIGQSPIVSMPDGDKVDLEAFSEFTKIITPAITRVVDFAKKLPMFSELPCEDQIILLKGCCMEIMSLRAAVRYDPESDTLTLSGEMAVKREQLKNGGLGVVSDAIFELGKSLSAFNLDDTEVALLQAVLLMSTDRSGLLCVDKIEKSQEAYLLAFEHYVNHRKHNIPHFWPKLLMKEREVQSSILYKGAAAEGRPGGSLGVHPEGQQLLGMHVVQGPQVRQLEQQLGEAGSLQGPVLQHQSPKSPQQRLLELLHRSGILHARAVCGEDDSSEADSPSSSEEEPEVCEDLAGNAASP
Peroxisome proliferator-activated receptor gamma (Homo sapiens), sequence (P37231 whole entry, looked up, the tested form may be a part): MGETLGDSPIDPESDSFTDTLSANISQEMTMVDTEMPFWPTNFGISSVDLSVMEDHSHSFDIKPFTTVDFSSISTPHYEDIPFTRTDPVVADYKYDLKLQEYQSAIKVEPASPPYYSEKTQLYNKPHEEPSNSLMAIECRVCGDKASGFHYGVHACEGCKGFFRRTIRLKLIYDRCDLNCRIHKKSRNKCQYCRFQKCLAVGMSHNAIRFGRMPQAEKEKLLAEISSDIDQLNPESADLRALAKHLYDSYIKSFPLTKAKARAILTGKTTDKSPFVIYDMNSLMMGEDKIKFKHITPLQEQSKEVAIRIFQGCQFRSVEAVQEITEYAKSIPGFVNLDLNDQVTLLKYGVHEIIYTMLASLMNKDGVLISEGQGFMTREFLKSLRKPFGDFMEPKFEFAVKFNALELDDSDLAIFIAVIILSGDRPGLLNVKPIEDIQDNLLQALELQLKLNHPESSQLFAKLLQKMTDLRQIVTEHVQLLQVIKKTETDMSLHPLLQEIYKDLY

With `Clc1ccccn1`, the compound was called inactive in assay [1], in assay [2], in assay [3], in [4], in assay [5] and in [6]. Moreover, the result in [7] and in assay [8] was inactive.
For the compound `CCCCCC1CCCC(=O)O1` (stereo unspecified), the result in [9], in [1], in assay [10], in [2], in assay [3] and in assay [11] was inactive. In addition, the call in assay [4], in assay [12], in assay [13], in assay [14], in [15] and in assay [16] was inactive. Besides, the compound was classed as inactive in assay [17] and in assay [6].
As for `CCCCOC(=O)COc1ccc(Cl)cc1Cl`, the compound was called inactive in [1], in [10], in assay [2], in [14], in assay [18] and in assay [16]. Moreover, the outcome in assay [17] and in [6] was inactive.
`O=[N+]([O-])c1ccc2nc[nH]c2c1`: the outcome in [9], in [2], in [4], in [12], in assay [14] and in assay [18] was inactive. Moreover, the compound was called inactive in assay [5], in [6], in [7] and in assay [8].
Turning to `c1cc[c]([Bi]([c]2ccccc2)[c]2ccccc2)cc1`, the outcome in assay [10], in assay [3], in assay [19], in assay [20] and in assay [16] was inactive.
As usually defined, the AC50 is the concentration at which the activity in the assay is half-maximal. Take `CCCCCCC(O)CCCCCCCCCCC(=O)OC` (stereo unspecified): the compound was called inactive in [1], in assay [10], in assay [11], in assay [12], in assay [5] and in [16]. The compound was called inactive in assay [17] and in assay [6]. Besides, the AC50 in assay [13] is 22.8 µM (active).
For the compound `CC(C)=CCOC(=O)c1ccccc1`, the compound was called inactive in [2], in assay [11], in assay [12], in assay [19], in [13] and in assay [15]. Further, the call in assay [5], in assay [16] and in assay [17] was inactive. The AC50 in [6] is 50 µM (active).
Take `CC(=O)Nc1c(I)c(NC(C)=O)c(I)c(C(=O)O)c1I`: the call in [11] was inactive.
For `[O-][n+]1ccc(Cl)cc1`, the result in assay [3], in assay [11], in assay [4], in assay [19], in [20] and in [13] was inactive. Also, the compound was classed as inactive in assay [18] and in assay [16].
For the compound `CCCCCCCC#N`, the call in [9], in assay [2], in assay [3], in [11], in assay [12] and in assay [19] was inactive. For the same compound, the compound was classed as inactive in assay [5] and in assay [6].
Regarding `CC=CC(=O)O`, the outcome in assay [1], in assay [2], in assay [3], in assay [11], in [15] and in [5] was inactive. In addition, the call in assay [6] was inactive.
In the case of `CCOc1ccc2c(c1)C(C)CC(C)(C)N2` (stereo unspecified), the compound was classed as inactive in [9], in [10], in [2], in assay [4], in assay [19] and in assay [13]. Moreover, the call in assay [14] and in assay [16] was inactive. Also, the AC50 in [12] is 14.5 µM (active).
For the compound `CCC(C)NC(N)=O` (stereo unspecified), the result in assay [9], in assay [10], in assay [12], in assay [20], in [18] and in assay [17] was inactive. In assay [6], the half-maximal activity concentration (AC50) was 50 µM (active).
For `c1ccc2c(c1)Oc1ccccc1S2`, the compound was called inactive in assay [1], in assay [10], in assay [2], in [11], in assay [20] and in assay [13]. Besides, the call in assay [5], in [16] and in assay [17] was inactive.
Consider `NC(=O)c1ccc([N+](=O)[O-])cc1Cl`, for which the call in assay [9], in assay [2], in assay [11], in assay [4], in assay [13] and in [14] was inactive. The outcome in [18] and in assay [5] was inactive.

For the origin of these results see PubChem BioAssay (EPA / NIEHS).
